Measurements from the supplement of paper PMC12067093, “Discovery and optimisation of a covalent ligand for TRIM25 and its application to targeted protein ubiquitination” (Chemical Science, 2025).
About 21,000 targets were measured; listed, in parts, are those with the largest changes and a random draw of the rest.

Compound: Cc1cc(ccc1-c1ccccc1)C(=O)N1CCCN(CC1)C(=O)CCl [compound 10]
Test: probe-labelled cysteine peptide fold change vs DMSO (competition) (log2 fold change); higher = less target engagement (more negative = stronger competition)
Conditions: THP-1, incubation time: 4 h
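Further: competitive profiling in live THP-1 cells: cysteine peptides tagged with an iodoacetamide desthiobiotin (IA-DTB) probe, intensity after compound treatment relative to DMSO-treated cells.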

## LANCL2_Q9NS86_248_CPLLYQWHR (UniProt Q9NS86)
10 µM
  probe-labelled cysteine peptide fold change: -0.115
50 µM
  probe-labelled cysteine peptide fold change: 0.026

## HSP90AA1_P07900_598_LVTSPCCIVTSTYGWTANMER (UniProt P07900)
10 µM
  probe-labelled cysteine peptide fold change: -0.00946
50 µM
  probe-labelled cysteine peptide fold change: 0.102

## HMOX2_P30519_265_CPFYAAEQDK (UniProt P30519)
10 µM
  probe-labelled cysteine peptide fold change: -0.451
50 µM
  probe-labelled cysteine peptide fold change: -2.31

## IPO4_Q8TEX9_726_KAAHEALGQFCCALHK (UniProt Q8TEX9)
10 µM
  probe-labelled cysteine peptide fold change: -0.0458
50 µM
  probe-labelled cysteine peptide fold change: -0.126

## KRT75_O95678_460_LLEGEECR<|>NEFH_P12036_411_LLEGEECR<|>KRT76_Q7RTS7_494_LLEGEECR<|>KRT74_Q86Y46_451_LLEGEECR<|>KRT73_Q8N1N4_443_LLEGEECR<|>KRT78_P02538_422_LLEGEECR<|>KRT6A_P13647_474_LLEGEECR<|>KRT6B_P35908_474_LLEGEECR<|>KRT5_P48668_479_LLEGEECR (UniProt P48668+P35908+P13647+Q86Y46+P02538+Q7RTS7+P12036+Q8N1N4+O95678)
10 µM
  probe-labelled cysteine peptide fold change: 1.25
50 µM
  probe-labelled cysteine peptide fold change: 0.392

## IARS_P41252_400_LLVATTFTHSYPFCWR (UniProt P41252)
10 µM
  probe-labelled cysteine peptide fold change: 0.0125
50 µM
  probe-labelled cysteine peptide fold change: 0.177

## HSD17B11_Q8NBQ5_215+217_TTCLCPNFVNTGFIK (UniProt Q8NBQ5)
10 µM
  probe-labelled cysteine peptide fold change: 0.115
50 µM
  probe-labelled cysteine peptide fold change: -0.449

## HNRNPU_Q00839_648_GNFTLPEVAECFDEITYVELQK (UniProt Q00839)
UniProt Q00839, sequence (Q00839 whole entry, looked up): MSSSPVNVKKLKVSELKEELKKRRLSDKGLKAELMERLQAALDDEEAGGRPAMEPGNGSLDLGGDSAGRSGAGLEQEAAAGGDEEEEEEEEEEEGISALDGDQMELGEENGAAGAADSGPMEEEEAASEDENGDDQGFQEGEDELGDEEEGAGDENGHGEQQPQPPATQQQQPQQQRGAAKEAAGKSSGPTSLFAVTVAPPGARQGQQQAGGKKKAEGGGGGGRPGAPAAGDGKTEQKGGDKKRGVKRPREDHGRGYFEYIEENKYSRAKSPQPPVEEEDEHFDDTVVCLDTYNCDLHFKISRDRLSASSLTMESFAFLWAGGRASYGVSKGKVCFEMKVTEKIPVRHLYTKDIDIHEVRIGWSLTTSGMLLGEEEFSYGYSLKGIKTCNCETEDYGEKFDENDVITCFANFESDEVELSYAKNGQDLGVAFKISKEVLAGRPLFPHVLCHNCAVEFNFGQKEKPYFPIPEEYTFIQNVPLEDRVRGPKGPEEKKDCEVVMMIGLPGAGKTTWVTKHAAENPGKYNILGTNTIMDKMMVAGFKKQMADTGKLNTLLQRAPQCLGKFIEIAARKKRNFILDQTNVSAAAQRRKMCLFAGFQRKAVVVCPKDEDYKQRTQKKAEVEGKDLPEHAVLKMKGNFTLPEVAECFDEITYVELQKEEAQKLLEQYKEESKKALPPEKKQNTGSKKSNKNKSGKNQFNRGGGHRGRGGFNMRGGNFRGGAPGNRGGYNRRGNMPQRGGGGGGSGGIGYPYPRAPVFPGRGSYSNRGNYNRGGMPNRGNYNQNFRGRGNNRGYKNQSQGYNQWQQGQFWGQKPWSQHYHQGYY
10 µM
  probe-labelled cysteine peptide fold change: 0.16
50 µM
  probe-labelled cysteine peptide fold change: 0.0148

## HSP90AA1_P07900_597+598_LVTSPCCIVTSTYGWTANMER (UniProt P07900)
10 µM
  probe-labelled cysteine peptide fold change: 0.115
50 µM
  probe-labelled cysteine peptide fold change: -0.354

## IL1RAP_Q9NPH3_332_SYVCHAR (UniProt Q9NPH3)
10 µM
  probe-labelled cysteine peptide fold change: -0.0813
50 µM
  probe-labelled cysteine peptide fold change: -0.034

## ILF2_Q12905_37_PFVPHIPFDFYLCEMAFPR (UniProt Q12905)
UniProt Q12905, sequence (Q12905 whole entry, looked up): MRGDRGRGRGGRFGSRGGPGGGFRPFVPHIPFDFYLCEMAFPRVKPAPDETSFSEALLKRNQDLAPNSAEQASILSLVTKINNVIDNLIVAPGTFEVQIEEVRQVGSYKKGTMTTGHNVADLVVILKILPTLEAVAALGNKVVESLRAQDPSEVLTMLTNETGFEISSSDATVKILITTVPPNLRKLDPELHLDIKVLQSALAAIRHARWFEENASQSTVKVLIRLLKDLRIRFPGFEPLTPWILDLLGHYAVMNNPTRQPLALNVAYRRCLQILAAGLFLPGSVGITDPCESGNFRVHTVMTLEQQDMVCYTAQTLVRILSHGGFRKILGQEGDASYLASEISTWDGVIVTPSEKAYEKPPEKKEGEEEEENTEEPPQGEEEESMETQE
10 µM
  probe-labelled cysteine peptide fold change: 0.0684
50 µM
  probe-labelled cysteine peptide fold change: 0.31

## IDH3A_P50213_331_IEAACFATIK (UniProt P50213)
UniProt P50213, sequence (P50213 whole entry, looked up): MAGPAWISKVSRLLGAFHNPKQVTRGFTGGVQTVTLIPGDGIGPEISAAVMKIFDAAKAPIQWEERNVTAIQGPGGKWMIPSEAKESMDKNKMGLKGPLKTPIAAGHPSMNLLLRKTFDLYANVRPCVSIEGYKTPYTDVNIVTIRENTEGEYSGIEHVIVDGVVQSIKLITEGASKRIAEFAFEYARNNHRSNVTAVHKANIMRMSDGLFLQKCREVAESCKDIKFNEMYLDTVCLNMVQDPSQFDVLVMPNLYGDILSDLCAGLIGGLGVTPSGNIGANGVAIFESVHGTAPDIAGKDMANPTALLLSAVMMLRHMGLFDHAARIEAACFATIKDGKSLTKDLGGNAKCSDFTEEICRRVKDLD
10 µM
  probe-labelled cysteine peptide fold change: 0.303
50 µM
  probe-labelled cysteine peptide fold change: 0.39

## IKZF1_Q13422_175+178_CHLCNYACR (UniProt Q13422)
10 µM
  probe-labelled cysteine peptide fold change: -0.0534
50 µM
  probe-labelled cysteine peptide fold change: -0.482

## HSPH1_Q92598_796_ELNNTCEPVVTQPKPK (UniProt Q92598)
10 µM
  probe-labelled cysteine peptide fold change: 0.108
50 µM
  probe-labelled cysteine peptide fold change: -0.8

## KIDINS220_Q9ULH0_867_FLVTSATNGDVPCSDTTGIQEDADRR (UniProt Q9ULH0)
10 µM
  probe-labelled cysteine peptide fold change: -0.0872
50 µM
  probe-labelled cysteine peptide fold change: -0.0611

## IKBKB_O14920_716_KSEELVAEAHNLCTLLENAIQDTVR (UniProt O14920)
10 µM
  probe-labelled cysteine peptide fold change: 0.0153
50 µM
  probe-labelled cysteine peptide fold change: -0.00819

## IPO4_Q8TEX9_726_AAHEALGQFCCALHK (UniProt Q8TEX9)
10 µM
  probe-labelled cysteine peptide fold change: -0.0691
50 µM
  probe-labelled cysteine peptide fold change: -0.471

## KDM4C_Q9H3R0_14_MEVAEVESPLNPSCK (UniProt Q9H3R0)
UniProt Q9H3R0, sequence (Q9H3R0 whole entry): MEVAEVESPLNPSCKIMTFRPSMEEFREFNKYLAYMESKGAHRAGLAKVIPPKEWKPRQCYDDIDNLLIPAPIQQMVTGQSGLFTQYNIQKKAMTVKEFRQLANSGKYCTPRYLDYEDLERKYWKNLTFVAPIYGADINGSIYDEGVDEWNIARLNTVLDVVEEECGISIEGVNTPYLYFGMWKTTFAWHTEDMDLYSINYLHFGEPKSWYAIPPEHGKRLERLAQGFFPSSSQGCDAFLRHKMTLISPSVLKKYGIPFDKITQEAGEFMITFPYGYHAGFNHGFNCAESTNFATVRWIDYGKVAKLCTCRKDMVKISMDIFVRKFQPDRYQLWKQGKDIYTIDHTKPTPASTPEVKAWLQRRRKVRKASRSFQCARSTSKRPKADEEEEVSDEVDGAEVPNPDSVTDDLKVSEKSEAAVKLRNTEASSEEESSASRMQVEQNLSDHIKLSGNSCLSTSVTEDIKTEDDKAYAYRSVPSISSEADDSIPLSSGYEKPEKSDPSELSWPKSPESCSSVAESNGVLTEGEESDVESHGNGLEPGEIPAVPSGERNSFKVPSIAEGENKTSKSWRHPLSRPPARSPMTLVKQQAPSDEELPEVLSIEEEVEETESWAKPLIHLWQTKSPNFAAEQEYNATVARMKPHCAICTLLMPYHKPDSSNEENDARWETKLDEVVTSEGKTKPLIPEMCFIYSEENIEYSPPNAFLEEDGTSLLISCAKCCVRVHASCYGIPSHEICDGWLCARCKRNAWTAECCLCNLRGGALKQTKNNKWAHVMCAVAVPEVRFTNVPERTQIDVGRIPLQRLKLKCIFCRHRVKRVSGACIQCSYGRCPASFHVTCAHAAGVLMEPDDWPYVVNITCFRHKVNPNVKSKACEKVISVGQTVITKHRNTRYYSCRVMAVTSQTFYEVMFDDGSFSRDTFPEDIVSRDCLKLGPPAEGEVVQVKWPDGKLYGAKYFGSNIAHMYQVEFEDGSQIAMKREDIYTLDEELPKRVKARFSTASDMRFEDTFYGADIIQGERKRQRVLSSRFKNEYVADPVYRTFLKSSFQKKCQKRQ
10 µM
  probe-labelled cysteine peptide fold change: 0.236
50 µM
  probe-labelled cysteine peptide fold change: 0.0354

## IFI16_Q16666_737_LTCFELAPK (UniProt Q16666)
UniProt Q16666, sequence (Q16666 whole entry, looked up): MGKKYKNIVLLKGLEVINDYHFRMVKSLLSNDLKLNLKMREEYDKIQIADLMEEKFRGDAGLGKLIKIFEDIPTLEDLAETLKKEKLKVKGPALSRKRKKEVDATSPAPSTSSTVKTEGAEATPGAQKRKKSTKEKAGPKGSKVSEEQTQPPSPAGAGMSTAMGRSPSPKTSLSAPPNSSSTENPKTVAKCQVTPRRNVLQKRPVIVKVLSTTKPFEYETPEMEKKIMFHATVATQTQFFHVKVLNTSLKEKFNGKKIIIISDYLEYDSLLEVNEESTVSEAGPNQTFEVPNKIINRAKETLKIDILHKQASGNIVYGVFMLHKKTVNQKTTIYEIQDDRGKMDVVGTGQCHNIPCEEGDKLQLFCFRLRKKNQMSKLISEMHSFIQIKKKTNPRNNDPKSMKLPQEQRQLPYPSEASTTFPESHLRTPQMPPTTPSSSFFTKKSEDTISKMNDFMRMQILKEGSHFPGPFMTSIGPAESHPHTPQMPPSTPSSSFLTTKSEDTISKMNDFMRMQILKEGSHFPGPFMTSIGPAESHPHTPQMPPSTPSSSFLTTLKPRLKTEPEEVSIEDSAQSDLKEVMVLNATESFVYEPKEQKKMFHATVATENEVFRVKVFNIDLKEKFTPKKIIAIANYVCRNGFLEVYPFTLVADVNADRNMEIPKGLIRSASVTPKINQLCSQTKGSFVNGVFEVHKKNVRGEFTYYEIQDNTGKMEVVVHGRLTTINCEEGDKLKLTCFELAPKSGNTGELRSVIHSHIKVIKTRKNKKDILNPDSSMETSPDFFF
10 µM
  probe-labelled cysteine peptide fold change: -0.11
50 µM
  probe-labelled cysteine peptide fold change: -0.0776

## IMPACT_Q9P2X3_195_STFQAHLAPVVCPK (UniProt Q9P2X3)
10 µM
  probe-labelled cysteine peptide fold change: -0.422
50 µM
  probe-labelled cysteine peptide fold change: -1.61

## IGF2R_P11717_1856_DGGVCLLSGTK (UniProt P11717)
10 µM
  probe-labelled cysteine peptide fold change: -0.0968
50 µM
  probe-labelled cysteine peptide fold change: -0.169

## HSP90AB1_P08238_412_CLELFSELAEDK (UniProt P08238)
10 µM
  probe-labelled cysteine peptide fold change: 0.16
50 µM
  probe-labelled cysteine peptide fold change: 0.151

## KPNA5_O15131_238_NAVWALSNLCR<|>KPNA6_O60684_238_NAVWALSNLCR<|>KPNA1_P52294_240_NAVWALSNLCR (UniProt P52294+O60684+O15131)
10 µM
  probe-labelled cysteine peptide fold change: 0.0157
50 µM
  probe-labelled cysteine peptide fold change: -0.339

## KPNB1_Q14974_392_DAAVMAFGCILEGPEPSQLK (UniProt Q14974)
10 µM
  probe-labelled cysteine peptide fold change: 0.132
50 µM
  probe-labelled cysteine peptide fold change: 0.441

## LDHD_Q86WU2_63_CEPPDAVVWPQNVEQVSR (UniProt Q86WU2)
10 µM
  probe-labelled cysteine peptide fold change: -0.334
50 µM
  probe-labelled cysteine peptide fold change: 0.36

## LAP3_P28838_376_LILADALCYAHTFNPK (UniProt P28838)
10 µM
  probe-labelled cysteine peptide fold change: 0.0434
50 µM
  probe-labelled cysteine peptide fold change: 0.0196

## LDLR_P01130_377+379_CQCEEGFQLDPHTK (UniProt P01130)
10 µM
  probe-labelled cysteine peptide fold change: -0.198
50 µM
  probe-labelled cysteine peptide fold change: 0.243

## KPNB1_Q14974_765_ESCLEAYTGIVQGLKGDQENVHPDVMLVQPR (UniProt Q14974)
10 µM
  probe-labelled cysteine peptide fold change: 0.414
50 µM
  probe-labelled cysteine peptide fold change: -0.185

## ITGB2_P05107_472_CDTGYIGK (UniProt P05107)
10 µM
  probe-labelled cysteine peptide fold change: 0.101
50 µM
  probe-labelled cysteine peptide fold change: -0.117

## KPNA6_O60684_427_YLVSLGCIKPLCDLLTVMDSK (UniProt O60684)
10 µM
  probe-labelled cysteine peptide fold change: -0.101
50 µM
  probe-labelled cysteine peptide fold change: -0.85

## HSPA4L_O95757_540_CHAEHTPEEEIDHTGAK (UniProt O95757)
10 µM
  probe-labelled cysteine peptide fold change: -0.0538
50 µM
  probe-labelled cysteine peptide fold change: -0.483

## KCTD12_Q96CX2_50_CTVVSVPDSLLWR (UniProt Q96CX2)
10 µM
  probe-labelled cysteine peptide fold change: 0.0972
50 µM
  probe-labelled cysteine peptide fold change: -0.28

## IQGAP1_P46940_57_RWMEACLGEDLPPTTELEEGLR (UniProt P46940)
UniProt P46940, sequence (P46940 whole entry, looked up): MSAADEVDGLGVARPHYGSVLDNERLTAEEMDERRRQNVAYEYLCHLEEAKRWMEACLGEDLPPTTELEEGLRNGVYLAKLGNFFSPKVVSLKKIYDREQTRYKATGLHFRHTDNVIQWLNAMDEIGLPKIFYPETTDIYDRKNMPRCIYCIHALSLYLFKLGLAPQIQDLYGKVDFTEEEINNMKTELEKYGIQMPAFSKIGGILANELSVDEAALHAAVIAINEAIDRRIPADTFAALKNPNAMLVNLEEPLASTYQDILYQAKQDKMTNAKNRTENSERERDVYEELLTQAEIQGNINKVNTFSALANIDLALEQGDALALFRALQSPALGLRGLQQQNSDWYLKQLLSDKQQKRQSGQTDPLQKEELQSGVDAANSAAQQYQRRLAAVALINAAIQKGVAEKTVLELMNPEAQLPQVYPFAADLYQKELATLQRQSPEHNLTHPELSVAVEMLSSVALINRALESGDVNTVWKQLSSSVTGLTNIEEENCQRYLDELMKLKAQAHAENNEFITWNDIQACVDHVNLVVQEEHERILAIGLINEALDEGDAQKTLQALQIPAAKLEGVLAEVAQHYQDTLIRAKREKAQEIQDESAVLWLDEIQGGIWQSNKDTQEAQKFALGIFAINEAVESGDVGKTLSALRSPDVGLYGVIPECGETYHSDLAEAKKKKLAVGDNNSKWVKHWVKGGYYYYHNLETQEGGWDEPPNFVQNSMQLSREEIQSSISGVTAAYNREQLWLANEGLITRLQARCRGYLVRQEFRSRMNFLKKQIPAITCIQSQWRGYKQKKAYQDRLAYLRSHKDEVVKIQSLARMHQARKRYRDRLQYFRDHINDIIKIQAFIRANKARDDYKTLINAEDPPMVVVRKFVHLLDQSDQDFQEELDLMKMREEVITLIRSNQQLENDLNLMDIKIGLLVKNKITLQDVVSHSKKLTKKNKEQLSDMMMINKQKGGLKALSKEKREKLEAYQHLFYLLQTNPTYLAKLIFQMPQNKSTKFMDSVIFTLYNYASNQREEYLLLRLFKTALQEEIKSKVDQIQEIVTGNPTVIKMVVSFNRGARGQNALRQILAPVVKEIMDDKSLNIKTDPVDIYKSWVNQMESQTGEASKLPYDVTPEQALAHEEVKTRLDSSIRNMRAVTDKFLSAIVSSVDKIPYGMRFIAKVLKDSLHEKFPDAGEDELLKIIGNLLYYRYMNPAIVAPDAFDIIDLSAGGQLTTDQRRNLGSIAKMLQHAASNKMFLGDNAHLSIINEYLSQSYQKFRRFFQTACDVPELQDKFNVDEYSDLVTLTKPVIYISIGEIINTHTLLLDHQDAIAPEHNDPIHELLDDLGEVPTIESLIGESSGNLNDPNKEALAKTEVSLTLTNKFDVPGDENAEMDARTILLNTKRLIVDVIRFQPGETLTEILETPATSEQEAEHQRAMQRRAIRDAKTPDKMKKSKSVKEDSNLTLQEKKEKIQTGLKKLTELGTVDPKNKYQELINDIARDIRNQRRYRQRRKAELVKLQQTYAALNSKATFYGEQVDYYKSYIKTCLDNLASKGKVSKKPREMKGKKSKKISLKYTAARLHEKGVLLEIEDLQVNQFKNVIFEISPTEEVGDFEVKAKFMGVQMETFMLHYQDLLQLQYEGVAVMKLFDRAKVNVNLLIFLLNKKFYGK
10 µM
  probe-labelled cysteine peptide fold change: 0.00789
50 µM
  probe-labelled cysteine peptide fold change: 0.0214
